Measurements published in PubChem BioAssay (NCI).
Compounds without any hit were thinned out: in the full panel of roughly 83,000, 20% have a hit.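 How to read the values: 0–100, growth inhibition (40 = 60% inhibited); 0, no net growth; -100 to 0, cell death (-40 = 40% of starting cells died; -100 = all dead).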 Calls of active or inactive are those of the source. Rule for the calls: active = growth percent below 10; inactive = the rest.

Experiments:
Experiment in all cases: NCI-60 one-dose screen, 48 h (100 = growth as untreated, 0 = no growth, -100 = all killed)
Conditions in all cases: 10 µM unless noted
[1] = tested on: HCT-15 colon
[2] = tested on: HT29 colon
[3] = tested on: SNB-75 CNS
[4] = tested on: SNB-19 CNS
[5] = tested on: U251 CNS
[6] = tested on: PC-3 prostate
[7] = tested on: SK-MEL-5 melanoma
[8] = tested on: UACC-62 melanoma
[9] = tested on: LOX IMVI melanoma
[10] = tested on: SK-MEL-28 melanoma

Measured: growth

O=C(NC(=S)N1CCN(c2ncnc3c2cnn3-c2ccccc2)CC1)c1ccc(F)cc1
inactive: [1] 49.9% | [2] 78% | [3] 53.7% | [4] 84.9% | [5] 85.9% | [6] 71.9% | [7] 56% | [8] 74.2% | [9] 63.4% | [10] 85.6%

Cc1ccc(C(=O)Nc2cccc(C(=O)NC(=S)Nc3ccc(S(N)(=O)=O)cc3)c2)cc1
inactive: [1] 80.5% | [2] 85.1% | [3] 50.5% | [4] 83.1% | [5] 84.4% | [6] 78.9% | [7] 49.8% | [8] 69.4% | [9] 78.8% | [10] 79.8%

O=C1Nc2cc(-c3ccc(NS(=O)(=O)c4ccc([N+](=O)[O-])cc4)cc3)ccc2/C1=C/c1ccc[nH]1
inactive: [1] 11% | [3] 34.1% | [4] 31.1% | [6] 25.7% | [7] 24.2%
active: [2] -17.3% | [5] -62.4% | [8] 0.956% | [9] -20.6% | [10] 9.97%

S=C(NCCc1ccccc1)Nc1ccc(OCc2nc3ccc(Cl)cc3[nH]2)cc1
inactive: [2] 32.2% | [3] 33.4% | [4] 46.7% | [5] 16% | [6] 39.8% | [7] 40.8% | [8] 34.5% | [10] 48%
active: [1] 4.3% | [9] -46.3%

C=CC(=O)N1CCN(c2ccc3nc4c(nc3c2C(F)(F)F)C(=O)c2ncccc2C4=O)CC1
active: [1] 1.18% | [5] -17.3% | [6] -4.79% | [7] -98.6% | [8] -60% | [9] -8.11%
inactive: [2] 11.8% | [3] 82.3% | [4] 32.3% | [10] 30.5%

S=C(Nc1ccccc1)Nc1ccc(OCc2nc3ccc(Cl)cc3[nH]2)cc1
inactive: [1] 67.9% | [2] 105% | [3] 89.4% | [4] 89.1% | [5] 82.6% | [6] 77.8% | [7] 82.8% | [8] 77.3% | [9] 36.3% | [10] 87.9%

O=C1/C(=C/c2cnc(-c3ccccc3)s2)SC(=S)N1Cc1ccc2c(c1)OCO2
active: [3] -30.1%
inactive: [1] 81.2% | [2] 111% | [4] 16.7% | [5] 42% | [6] 97.9% | [7] 96.9% | [8] 61.5% | [9] 66.6% | [10] 103%

CC(=O)c1c2c(c3ccc4c5ccccc5ccc4n13)C(=O)c1ccccc1C2=O
inactive: [1] 81.6% | [2] 107% | [3] 93.8% | [4] 65.4% | [5] 82.9% | [6] 77.5% | [7] 63.7% | [8] 87% | [9] 64.5% | [10] 101%

COc1ccc(C(=O)/C=C/c2ccc3c(c2)OCCO3)cc1S(N)(=O)=O
inactive: [1] 41.9% | [2] 33.4% | [3] 82.5% | [4] 51.4% | [5] 12.2% | [6] 103% | [7] 99.8% | [8] 87.9% | [9] 23.7% | [10] 101%

Cc1ccc(C(C(=O)NC2CCCCC2)N(Cc2ccccc2Cl)C(=O)c2ccc(CN3CCOCC3)o2)o1 (stereo not given)
inactive: [1] 98.3% | [2] 95.4% | [3] 80.2% | [4] 85.6% | [5] 103% | [6] 78.5% | [7] 83.4% | [8] 66.2% | [9] 87% | [10] 114%

O=C(CSc1nnc(-c2ccc(-c3nc4ccccc4[nH]3)cc2)o1)Nc1ccc(Cl)cc1
active: [4] -37.3% | [5] -75.4% | [6] 7.32% | [9] -92.4% | [10] -85%
inactive: [1] 19.3% | [2] 26.6% | [3] 62.4% | [7] 34.1% | [8] 23.9%

COc1ccc(-c2nc3ccccc3n2CC(=O)N=Nc2c(O)[nH]c3ccc(Br)cc23)cc1
inactive: [1] 58.1% | [2] 45.4% | [3] 66.8% | [4] 89.3% | [5] 105% | [6] 76.7% | [7] 67.4% | [8] 72.1% | [9] 74.4% | [10] 97.8%

CCc1ccc(SC2c3cc(OC)ccc3Oc3nc(N)c(C#N)c(N)c32)cc1 (stereo not given)
active: [1] -45% | [2] -60.5% | [3] -21.3% | [4] 0.536% | [5] -13.4% | [6] 3.3% | [7] -95.9% | [8] -80.7% | [9] -62.2% | [10] 0.874%

CC(C)C[C@H](NC(=O)CNC(=O)C[C@H]1O[C@@H]2OC3(C)CC[C@H]4[C@H](C)CC[C@@H]([C@H]1C)[C@@]24O3)B(O)O
active: [2] -43.6% | [3] -34.8% | [6] 9.34% | [7] -87.6% | [8] -81.2% | [9] -83.6% | [10] -34.4%
inactive: [1] 33.1% | [4] 28.2% | [5] 17.4%

Cc1cc(C(NC(=O)CCCCCNc2cccc3c2C(=O)N(C2CCC(=O)CC2=O)C3=O)c2cccc(N(C)C)c2)c(O)c2ncccc12 (stereo not given)
inactive: [2] 28.6% | [3] 32.9% | [4] 10.1% | [5] 17.6% | [10] 10.7%
active: [1] 8.01% | [6] 7.35% | [7] -70.1% | [8] -6.03% | [9] 0.535%

COc1nc(N)ncc1-c1ccc2ncnc(N3CCc4cc(F)c(Cl)cc43)c2c1
active: [3] -52.7% | [4] 1.32% | [5] -44.9%
inactive: [1] 23.7% | [2] 36.7% | [6] 66.3% | [7] 57.5% | [8] 50% | [9] 14.5% | [10] 31.3%

CCOc1ccccc1[C@H]1C(C(=O)c2ccc(Cl)cc2)C2(N[C@@H]1c1ccccc1)C(=O)Nc1ccc(Br)cc12 (stereo not given in full)
inactive: [3] 44.4% | [4] 17.1%
active: [1] -5.64% | [2] -62.1% | [5] 0.419% | [6] 5.34% | [7] -89.3% | [8] -46.8% | [9] -100% | [10] -23.4%

OC(c1ccccc1)(c1ccccc1)C1CCN(c2ccc3nnc(Cl)n3n2)CC1
active: [7] -84.6%
inactive: [1] 18.1% | [2] 26.8% | [3] 61.3% | [4] 63.3% | [5] 45.9% | [6] 16.2% | [8] 54.5% | [9] 38.3% | [10] 52.2%

CC[C@]12C=CCN3CC[C@@]4(c5ccc(OC)cc5N(C)[C@H]4[C@@](O)(C(=O)OC)[C@@H]1OC(=O)CCC[P+](c1ccc(OC)cc1)(c1ccc(OC)cc1)c1ccc(OC)cc1)[C@@H]32
active: [1] -86.3% | [2] -84.3% | [3] -34% | [4] -96.7% | [5] -93.7% | [6] -78.8% | [7] -99.6% | [8] -97.1% | [9] -96.4% | [10] -96.3%

O=C(N/N=C/c1c[nH]c2ccccc12)Nc1ccc(F)c(Cl)c1
inactive: [1] 20.2% | [2] 33.5% | [3] 48% | [4] 73.4% | [5] 42.2% | [6] 43.3% | [7] 34% | [8] 48.6% | [10] 58.8%
active: [9] 4.2%

CCCCCCCCc1ccc(C(=O)Nc2ccc(C)cc2C(=O)O)cc1
inactive: [1] 53.2% | [2] 109% | [3] 106% | [4] 67.5% | [5] 75.4% | [6] 66.6% | [7] 87.1% | [8] 87.8% | [9] 89.9% | [10] 108%

CS(=O)(=O)Nc1cncc(-c2ccc3ncnc(NCc4ccccc4)c3c2)c1
active: [3] 5.11% | [7] -82.9%
inactive: [1] 64.3% | [2] 65.1% | [4] 39% | [5] 22.1% | [6] 42.1% | [8] 29.2% | [9] 35.9% | [10] 40.3%

COc1ccc(/C=C/C(=O)c2ccc(S(=O)(=O)NCCNc3nc(N(C)C)nc(N4CCOCC4)n3)cc2)cc1
inactive: [1] 59.3% | [2] 81.1% | [3] 61.8% | [4] 81.2% | [5] 77.4% | [6] 77.4% | [7] 94.6% | [8] 76.9% | [9] 79.7% | [10] 95.1%

CC[C@]12C=CCN3CC[C@]4(C(=C(C(=O)OC)C1)Nc1cc(OC)c([C@@H]5[C@H]6O[C@H]6[C@@]6(CC)CC(C(=O)OC)=C7Nc8cc(O)ccc8[C@@]78CCN5[C@@H]68)cc14)[C@@H]32
active: [1] -77.2% | [2] -27.1% | [5] -38.2% | [7] -96.1% | [8] -71.9% | [9] -94.5% | [10] -21.8%
inactive: [3] 27.3% | [4] 21.6% | [6] 13.5%

FC(F)(F)CN1CCN(CCn2c(C(F)(F)F)cc3c(Cl)ncnc32)CC1
inactive: [2] 12.5% | [6] 18.2% | [8] 28.4% | [10] 31.3%
active: [1] -56.7% | [3] -32.1% | [4] -87.5% | [5] -12.6% | [7] 9.63% | [9] -96.7%

Oc1ccc(F)c(Nc2nc(SCCN3CCOCC3)nc3c2cnn3CC(Cl)c2ccc(Br)cc2)c1 (stereo not given)
inactive: [3] 15.2% | [4] 46.1% | [5] 21.9% | [7] 18.1% | [8] 20.8% | [10] 21%
active: [1] 1.07% | [2] 8.07% | [6] 7.79% | [9] -17.8%
